Data as given in PubChem BioAssay AID1159580 (chemical genetic matrix, 2015).
Values joined by “and” are separate entries in the source; they are usually repeats but may differ in a detail not shown here. Identical values can stand only once. The whole screen tested about 5,500 compounds, of which about 2,000 (36%) were called active. Roughly 18% stayed inconclusive and do not appear here. No stated cut-off is given here; in the data, active means normalized growth mostly below about 0.91 (no sharp cut-off); inconclusive means no clear call, values can overlap the other calls; inactive means mostly above about 0.92. The list shows a part of the results.

Test: chemical genetic growth profiling, strain panel (AID 1159580);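 further: tested at 20 µM; growth read once vehicle control cultures reached saturation at 30 °C; 1 = growth at the plate median or of vehicle wells; lower values mean less growth of the strain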
Conditions: S. cerevisiae deletion strains, growth OD

Measured: normalized growth

CC(COc1ccccc1)N(CCCl)Cc1ccccc1 (stereo not given)
inactive: locus YAL013W, strain DEP1, active compounds read low 1.01 | locus YAL021C, strain ccr4, active compounds read low 0.96 | locus YAL026C, strain drs2, active compounds read low 0.936 | locus YAL030W, strain snc1, active compounds read low 0.974 | locus YAL040C, strain CLN3, active compounds read low 1.09 | locus YBL061C, strain skt5, active compounds read low 0.978 | locus YBR009C, strain hhf1, active compounds read low 0.99 | locus YBR021W, strain FUR4, active compounds read low 1.02 | locus YBR023C, strain chs3, active compounds read low 0.97 | locus YBR171W, strain sec66, active compounds read low 0.984 | locus YBR229C, strain ROT2, active compounds read low 1 | locus YBR231C, strain swc5, active compounds read low 1.01 | locus YBR279W, strain paf1, active compounds read low 0.961 | locus YCL016C, strain dcc1, active compounds read low 0.947 | locus YCL029C, strain bik1, active compounds read low 1.03 | locus YCL061C, strain MRC1 (second series), active compounds read low 0.956 | locus YCL061C, strain MRC1, active compounds read low 0.964 | locus YCL069W, strain vba3, active compounds read low 0.995 | locus YCR088W, strain abp1, active compounds read low 0.986 | locus YDL005C, strain med2, active compounds read low 0.972 | locus YDL035C, strain GPR1, active compounds read low 0.997 | locus YDL040C, strain nat1, active compounds read low 0.983 | locus YDL074C, strain BRE1, active compounds read low 1.02 | locus YDL101C, strain DUN1, active compounds read low 1.01 | locus YDL134C, strain PPH21, active compounds read low 1.01 | locus YDL185W, strain tfp1, active compounds read low 1.01 | locus YDL192W, strain arf1, active compounds read low 1.01 | locus YDR001C, strain nth1, active compounds read low 0.985 | locus YDR069C, strain doa4, active compounds read low 0.965 | locus YDR101C, strain arx1, active compounds read low 1.01 | locus YDR137W, strain rgp1, active compounds read low 0.853 | locus YDR150W, strain NUM1, active compounds read low 1.01 and 0.963 | locus YDR159W, strain sac3, active compounds read low 0.978 | locus YDR162C, strain NBP2, active compounds read low 0.998 | locus YDR195W, strain ref2 1.03 | locus YDR297W, strain sur2, active compounds read low 0.995 | locus YDR318W, strain mcm21, active compounds read low 1.01 | locus YDR334W, strain swr1, active compounds read low 0.969 | locus YDR335W, strain msn5, active compounds read low 0.974 | locus YDR363W, strain ESC2, active compounds read low 0.905 | locus YDR388W, active compounds read low 1.02 | locus YDR392W, strain spt3, active compounds read low 0.742 | locus YDR502C, strain sam2, active compounds read low 0.999 | locus YEL003W, strain gim4, active compounds read low 0.991 | locus YEL037C, strain rad23, active compounds read low 0.978 | locus YEL061C, strain CIN8 (second series), active compounds read low 0.971 | locus YEL061C, strain CIN8, active compounds read low 1.01 | locus YER002W, strain NOP16, active compounds read low 1.02 | locus YER015W, strain faa2, active compounds read low 0.993 | locus YER016W, strain bim1, active compounds read low 0.983 | locus YER110C, active compounds read low 1.01 | locus YER111C, strain swi4, active compounds read low 0.995 | locus YER155C, strain BEM2 (second series), active compounds read low 0.994 | locus YER155C, strain BEM2, active compounds read low 1.01 | locus YER167W, strain BCK2, active compounds read low 0.991 | locus YFR010W, strain ubp6, active compounds read low 0.986 | locus YGL078C, strain dbp3, active compounds read low 1.01 | locus YGL086W, strain mad1, active compounds read low 0.986 | locus YGL167C, strain pmr1, active compounds read low 1 | locus YGL173C, strain kem1, active compounds read low 1.01 | locus YGL227W, strain vid30, active compounds read low 0.973 | locus YGL240W, strain doc1, active compounds read low 1 | locus YGL248W, strain PDE1, active compounds read low 1.01 | locus YGL253W, strain hxk2, active compounds read low 0.921 | locus YGR078C, strain PAC10, active compounds read low 1.01 | locus YGR135W, strain pre9, active compounds read low 1.01 | locus YGR229C, strain SMI1, active compounds read low 0.999 | locus YGR252W, strain gcn5, active compounds read low 0.957 | locus YHR013C, strain ard1, active compounds read low 0.924 | locus YHR027C, strain rpn1, active compounds read low 0.991 | locus YHR030C, strain SLT2, active compounds read low 1.01 and 0.986 | locus YHR079C, strain IRE1 (second series), active compounds read low 1.02 | locus YHR079C, strain IRE1, active compounds read low 0.964 | locus YHR094C, strain hxt1, active compounds read low 1.02 | locus YHR129C, strain ARP1, active compounds read low 1.01 | locus YHR142W, strain chs7, active compounds read low 0.938 | locus YHR200W, strain rpn10, active compounds read low 1.01 | locus YIL066C, strain RNR3, active compounds read low 1.01 | locus YIL073C, strain SPO22, active compounds read low 1.05 | locus YIL125W, strain kgd1, active compounds read low 1.01 | locus YIR030C, strain dcg1, active compounds read low 1.02 | locus YJL092W, strain hpr5, active compounds read low 0.963 | locus YJL095W, strain BCK1 (second series), active compounds read low 0.958 | locus YJL095W, strain BCK1, active compounds read low 1 and 0.997 | locus YJL115W, strain asf1, active compounds read low 0.947 | locus YJL129C, strain trk1, active compounds read low 0.956 | locus YJL134W, strain LCB3, active compounds read low 1 | locus YJL154C, strain vps35, active compounds read low 0.982 | locus YJL164C, strain tpk1, active compounds read low 0.961 | locus YJL166W, strain qcr8, active compounds read low 0.974 | locus YJL168C, strain set2, active compounds read low 1.01 | locus YJL187C, strain SWE1 (second series), active compounds read low 1.03 | locus YJR043C, strain POL32, active compounds read low 1.02 | locus YJR066W, strain TOR1, active compounds read low 0.925
active: locus YCL011C, strain gbp2, active compounds read low 0.895
